This passage reports z-score and composite z-score results from PubChem BioAssay.

Experiment [1] in a line: optical density shifts of acrAB sulA E. coli – strain DRC41, OD650, 48 h, E. coli filamentation inducer project, primary screen (AID 1152).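 Also: E. coli MC1000 strain DRC41 lacking acrAB efflux pump and sulA.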 As to conditions: higher = more signal, called active from +8 up or from −8 down.
Experiment [2] in a line: probe aLefty1 binding on compound microarray – biochemical, small-molecule microarray, 635/667 nm fluorescence, primary screen (AID 1153).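 Also: score merges spot fluorescence with signal-to-noise ratio from the scanned slide images.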 As to conditions: higher = more signal.
A short description of experiment [3]: plasmodial surface anion channel blockers, osmotic lysis – cell-based, P. falciparum Indochina, OD700, 1 h, primary screen (AID 1154). The note with it: P. falciparum Indochina infected RBC osmotic lysis, higher = more signal, called active from +8 up or from −8 down.
Experiment [4] in a line: plasmodial surface anion channel blockers, osmotic lysis – cell-based, P. falciparum Indochina, OD700, 2 h, primary screen (AID 1155).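 Also: lysis reports solute entry through the parasite surface anion channel PSAC.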 As to conditions: P. falciparum Indochina infected erythrocytes, higher = more signal, called active from +8 up or from −8 down.
Experiment [5] is described as follows: changes in parasitized red cell lysis, either direction – P. falciparum Indochina, OD700, 3 h, PSAC antagonist project, primary screen (AID 1156). As to conditions: P. falciparum-infected erythrocytes, osmotic lysis, higher = more signal, called active from +8 up or from −8 down.
Experiment [6] in a line: plasmodial surface anion channel blockers, osmotic lysis – cell-based, P. falciparum Indochina, OD700, 18 h, primary screen (AID 1157). The note with it: P. falciparum Indochina infected erythrocytes, osmotic lysis OD700, 18 h; higher = more signal, called active from +8 up or from −8 down.
The nature of experiment [7]: S6 kinase pathway phospho-S6 level changes – cell-based, A549, cytoblot, luminescence, serum-stimulated, primary screen (AID 1158).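 Also: serum-stimulated A549 lung adenocarcinoma cells; signal is phosphorylated S6 detected by cytoblot immunostaining with HRP secondary.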 The note with it: 5 h, higher = more signal.
The target in experiment [8] is NADPH oxidase 2 (Homo sapiens) (UniProt P04839). Nature of the experiment: compounds shifting NOX2 Amplex Red fluorescence – cell-based, HEK293-NOX2, PMA-stimulated, NOX inhibitor project, primary screen (AID 1159). Also: test concentration not given here. The note with it: 45 min, higher = more signal, called active from +8 up or from −8 down.
NADPH oxidase 2 (Homo sapiens), sequence (P04839 whole entry, looked up): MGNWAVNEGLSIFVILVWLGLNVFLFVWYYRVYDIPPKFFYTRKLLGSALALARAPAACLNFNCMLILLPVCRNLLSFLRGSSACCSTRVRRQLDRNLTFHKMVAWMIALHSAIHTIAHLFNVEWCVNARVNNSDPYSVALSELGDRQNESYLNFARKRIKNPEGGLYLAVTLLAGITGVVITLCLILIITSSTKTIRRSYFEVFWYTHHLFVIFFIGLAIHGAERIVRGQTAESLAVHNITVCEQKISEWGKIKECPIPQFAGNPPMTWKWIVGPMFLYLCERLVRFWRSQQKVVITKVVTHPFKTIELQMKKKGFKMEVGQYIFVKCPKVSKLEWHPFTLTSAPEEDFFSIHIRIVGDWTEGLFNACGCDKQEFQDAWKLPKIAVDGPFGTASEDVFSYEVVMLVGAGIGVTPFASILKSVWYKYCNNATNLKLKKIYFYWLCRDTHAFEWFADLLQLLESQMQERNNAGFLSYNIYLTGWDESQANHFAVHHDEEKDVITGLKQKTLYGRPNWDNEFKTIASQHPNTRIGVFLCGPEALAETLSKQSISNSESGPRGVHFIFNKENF
In experiment [9] the target is NADPH oxidase 4 (Homo sapiens) (UniProt Q9NPH5). Nature of the experiment: compounds shifting NOX4 Amplex Red fluorescence – cell-based, HEK293-NOX4, tetracycline-induced, NOX inhibitor project, primary screen (AID 1160). As to conditions: HEK293-NOX4, Amplex Red H2O2 fluorescence, 45 min; higher = more signal, called active from +8 up or from −8 down.
NADPH oxidase 4 (Homo sapiens), sequence (Q9NPH5 whole entry, looked up): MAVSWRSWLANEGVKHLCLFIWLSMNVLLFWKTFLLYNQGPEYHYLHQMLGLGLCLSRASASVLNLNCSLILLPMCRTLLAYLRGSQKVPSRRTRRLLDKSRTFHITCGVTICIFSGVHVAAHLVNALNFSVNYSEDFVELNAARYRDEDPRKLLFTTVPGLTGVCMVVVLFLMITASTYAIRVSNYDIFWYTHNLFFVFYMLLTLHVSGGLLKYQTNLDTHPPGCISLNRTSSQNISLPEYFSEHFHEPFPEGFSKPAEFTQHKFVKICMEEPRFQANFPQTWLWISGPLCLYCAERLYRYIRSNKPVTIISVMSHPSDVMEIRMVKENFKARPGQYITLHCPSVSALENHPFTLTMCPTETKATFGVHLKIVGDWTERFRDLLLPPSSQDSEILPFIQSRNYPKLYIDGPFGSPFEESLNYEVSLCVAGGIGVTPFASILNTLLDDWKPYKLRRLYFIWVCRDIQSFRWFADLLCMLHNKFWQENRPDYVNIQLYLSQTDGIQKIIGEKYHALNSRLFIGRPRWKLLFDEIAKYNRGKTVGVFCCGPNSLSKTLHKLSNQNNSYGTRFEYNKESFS
Experiment [10] addresses NADPH oxidase 5 (Homo sapiens) (UniProt Q96PH1). Nature of the experiment: compounds shifting NOX5 Amplex Red fluorescence – cell-based, HEK293-NOX5, NOX inhibitor project, primary screen (AID 1161). The note with it: HEK293-NOX5, ionomycin, 45 min, higher = more signal.
A short description of experiment [11]: compound effects on lung adenocarcinoma cell viability – A549, calcein-AM fluorescence, 48 h, basal, profiling panel (AID 1162). Also: test concentration not given here. The note with it: higher = more signal.
Experiment [12] is described as follows: compound effects on differentiated 3T3-L1 adipocyte viability – cell-based, 3T3-L1 adipocytes, calcein-AM fluorescence, 48 h, basal, profiling panel (AID 1163). Also: test concentration not given here. The note with it: 3T3-L1 adipocytes viability, higher = more signal.
A short description of experiment [13]: compound effects on hepatocellular carcinoma cell viability – HepG2, calcein-AM fluorescence, 48 h, basal, profiling panel (AID 1164). Also: test concentration not given here. As to conditions: higher = more signal.
A short description of experiment [14]: compound effects on multiple myeloma cell viability – MM1S, calcein-AM fluorescence, 48 h, basal, profiling panel (AID 1165).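 Also: viability of MM1S multiple myeloma cells under basal unstimulated conditions; test concentration not given here.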 The note with it: higher = more signal.
The nature of experiment [15]: calcein-AM signal in unstimulated myeloma cells – cell-based, calcein-AM fluorescence, 48 h, PK04 Diversity Set, profiling panel (AID 1166).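 Also: cells grown under basal conditions without added stimulus; test concentration not given here.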 As to conditions: RPMI8226 myeloma viability, higher = more signal.
Experiment [16] in a line: JC-1 mitochondrial signal, unstimulated HepG2 cells – cell-based, JC-1 fluorescence, 24 h, 100 nL compound, profiling panel (AID 1167). Also: test concentration not given here. The note with it: HepG2 mitochondrial potential, higher = more signal.
The nature of experiment [17]: JC-1 mitochondrial signal, unstimulated adipocytes – cell-based, JC-1 fluorescence, 3T3-L1 adipocytes, 24 h, 100 nL compound, profiling panel (AID 1168). Also: test concentration not given here. The note with it: JC-1 mitochondrial fluorescence, higher = more signal, called active from +8 up or from −8 down.
A short description of experiment [18]: JC-1 mitochondrial signal, unstimulated myeloma cells – cell-based, JC-1 fluorescence, RPMI8226, 24 h, 100 nL compound, profiling panel (AID 1169). Also: test concentration not given here. As to conditions: JC-1 mitochondrial potential fluorescence, higher = more signal.
The nature of experiment [19]: JC-1 mitochondrial signal, unstimulated MM1S myeloma – cell-based, JC-1 fluorescence, 24 h, 100 nL compound, profiling panel (AID 1170). Also: test concentration not given here. As to conditions: MM1S mitochondrial potential, higher = more signal.
The nature of experiment [20]: resazurin metabolic signal in A549 cells – cell-based, resazurin fluorescence, 24 h, PK04 Diversity Set, profiling panel (AID 1171). Also: test concentration not given here. As to conditions: A549 viability, higher = more signal, called active from +8 up or from −8 down. In general terms: Alamar Blue is a resazurin reagent that responds to reducing activity.

The source made the active and inactive calls.

NADPH oxidase 5 (Homo sapiens), sequence (Q96PH1 whole entry, looked up): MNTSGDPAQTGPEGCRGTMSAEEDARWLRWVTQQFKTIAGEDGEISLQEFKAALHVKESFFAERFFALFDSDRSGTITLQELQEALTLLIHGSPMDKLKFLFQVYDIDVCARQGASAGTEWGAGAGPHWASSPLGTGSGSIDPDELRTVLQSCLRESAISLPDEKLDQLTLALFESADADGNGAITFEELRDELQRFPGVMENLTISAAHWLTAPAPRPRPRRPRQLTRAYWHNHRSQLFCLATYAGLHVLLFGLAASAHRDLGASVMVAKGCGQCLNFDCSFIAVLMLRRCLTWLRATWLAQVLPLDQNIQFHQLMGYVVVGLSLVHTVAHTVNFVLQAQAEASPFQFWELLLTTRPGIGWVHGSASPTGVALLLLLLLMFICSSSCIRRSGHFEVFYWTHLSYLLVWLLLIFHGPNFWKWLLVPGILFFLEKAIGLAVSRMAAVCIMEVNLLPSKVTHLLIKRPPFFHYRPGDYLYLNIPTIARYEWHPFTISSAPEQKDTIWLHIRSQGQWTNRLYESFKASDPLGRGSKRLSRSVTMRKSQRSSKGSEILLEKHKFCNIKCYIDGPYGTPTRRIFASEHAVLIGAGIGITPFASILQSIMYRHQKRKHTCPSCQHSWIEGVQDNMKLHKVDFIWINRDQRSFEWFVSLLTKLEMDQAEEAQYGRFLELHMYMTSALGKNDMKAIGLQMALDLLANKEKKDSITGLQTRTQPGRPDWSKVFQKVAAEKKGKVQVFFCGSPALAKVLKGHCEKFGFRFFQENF

On to `CON=C[C@@H](NS(=O)(=O)c1ccc(C)cc1)[C@H](C)C=CCC(=O)OC`, for which the z-score in experiment [1] is -1.47 (inactive); in [3] it was 0.553 (inactive); in [4], 0.849 (inactive); in experiment [5] it was -0.459 (inactive); in [6], 0.539 (inactive); in experiment [7] it was 0.22. The z-score was -0.153 (inactive) in experiment [8]; -0.345 (inactive) in [9]; -0.415 in experiment [10]; 1.19 in experiment [11]; -0.951 in experiment [12]; 0.244 in [13]. Further, the z-score was 0.561 in experiment [14]; 0.226 in experiment [15]; 0.271 in [16]; -0.95 (inactive) in experiment [17]; -0.0325 in experiment [18]; 0.0264 in experiment [19]. In [20], the z-score is -0.262 (inactive). In addition, the composite z-score in [2] is -0.0984.
For `C#CCCCON=C1C[C@@H](O)[C@@H](O)[C@@H]2[C@@H]3C(=O)N(CCC(=O)OCC)C(=O)[C@@H]3CC[C@H]12`, the z-score in experiment [1] is 0.756 (inactive); in experiment [3] it was 1.08 (inactive); in [4], -1.4 (inactive); in experiment [5], 0.792 (inactive); in [6] it was -1.51 (inactive); in [7], 1.76. Moreover, the z-score in experiment [8] is -2.03 (inactive); in experiment [9], 0.213 (inactive); in [10], -0.949; in [11] it was 0.278; in experiment [12], 0.73; in experiment [13], 0.249. Further, the z-score is -0.0993 in [14]; 0.111 in [15]; 0.0972 in experiment [16]; -0.367 (inactive) in experiment [17]; 0.0174 in [18]; -1.36 in experiment [19]. Further, in experiment [20], the z-score was -1.11 (inactive). For the same molecule, in [2], the composite z-score came out at 0.105.
Regarding `Cc1cc2c(c(=O)o1)[C@@H](O)[C@H]1O[C@H]1C2=O`, the z-score was -1.63 (inactive) in [1]; 0.381 (inactive) in experiment [3]; 0.716 (inactive) in experiment [4]; 0.634 (inactive) in [5]; 0.348 (inactive) in experiment [6]; 0.0719 in experiment [7]. The z-score in experiment [8] was 1.6 (inactive); in experiment [9], -0.899 (inactive); in [10] it was -1.31; in [11], -0.223; in experiment [12], 0.374; in [13] it was 0.123. Moreover, the z-score in [14] is 0.65; in [15] it was -1.15; in [16], -0.352; in [17], -0.659 (inactive); in [18], -0.141; in experiment [19] it was 0.0583. The z-score in experiment [20] was -0.588 (inactive). In [2], this molecule gave a composite z-score of -0.0547.
For `CCOC(=O)NN=C1C[C@@H](O)[C@@H](O)[C@@H]2[C@@H]3C(=O)N(c4ccc(F)cc4F)C(=O)[C@@H]3CC[C@@H]12`, the z-score in experiment [1] was -0.588 (inactive); in experiment [3], 1.73 (inactive); in experiment [4] it was 0.719 (inactive); in experiment [5], 0.171 (inactive); in experiment [6], 0.0581 (inactive); in experiment [7] it was -0.561. Further, the z-score in experiment [8] was 0.992 (inactive); in experiment [9], 0.605 (inactive); in experiment [10] it was -0.407; in experiment [11] it was 0.187; in experiment [12], -0.384; in experiment [13], -1.12. For the same molecule, the z-score is 0.218 in experiment [14]; 0.617 in [15]; 0.333 in experiment [16]; 0.076 (inactive) in [17]; 0.285 in experiment [18]; -0.326 in [19]. Also, in [20], the z-score is 0.485 (inactive). Also, the composite z-score in [2] was 0.197.
Take `COc1ccc(O[C@H]2C=C[C@@H](c3ccccc3)O[C@@H]2CON=C(C)C)cc1`: the z-score in experiment [1] is -2.05 (inactive); in experiment [3], 0.288 (inactive); in experiment [4], -0.0779 (inactive); in experiment [5], -0.541 (inactive); in [6], 0.196 (inactive); in experiment [7] it was -0.807. Besides, the z-score was -0.254 (inactive) in [8]; -0.311 (inactive) in experiment [9]; -0.684 in experiment [10]; 0.124 in [11]; -0.556 in experiment [12]; -0.462 in experiment [13]. Besides, the z-score in [14] was -1.53; in [15], -0.372; in experiment [16] it was -1.18; in [17], 0.148 (inactive); in [18] it was 0.472; in experiment [19], -0.867. Further, in experiment [20], the z-score was 0.0001 (inactive). In experiment [2], this molecule came in with a composite z-score of 0.407.
As for `CC(=O)OC[C@H]1O[C@H](CCON=C2[C@H]3CCn4c(=O)n(-c5ccccc5)c(=O)n4[C@H]3[C@H](O)[C@@H]3O[C@H]23)C=C[C@@H]1OC(C)=O`, the z-score in [1] was 0.0711 (inactive); in experiment [3], 0.553 (inactive); in experiment [4], 0.0612 (inactive); in experiment [5], -0.192 (inactive); in experiment [6], 0.269 (inactive); in experiment [7], -0.84. Moreover, the z-score in [8] is -0.564 (inactive); in [9], 0.0641 (inactive); in [10], -0.0303; in [11], 0.0488; in experiment [12], -1.08; in experiment [13], 0.254. Further, the z-score is -0.775 in experiment [14]; -0.645 in [15]; -0.58 in experiment [16]; -0.91 (inactive) in experiment [17]; 0.602 in experiment [18]; -0.876 in experiment [19]. Further, the z-score in experiment [20] is -0.862 (inactive). Besides, in [2], the composite z-score worked out at 0.637.
As to `C#CCCCON=C1C[C@@H](O)[C@@H](O)[C@@H]2[C@@H]3C(=O)N(C(C)(C)C)C(=O)[C@@H]3CC[C@@H]12`, the z-score in [1] was -0.441 (inactive); in experiment [3] it was 3.54 (inactive); in experiment [4], 1.28 (inactive); in experiment [5], 0.158 (inactive); in experiment [6], 0.305 (inactive); in [7] it was 0.929. The z-score in experiment [8] was 0.934 (inactive); in experiment [9] it was 1.27 (inactive); in experiment [10] it was -0.106; in experiment [11] it was -0.145; in experiment [12], -0.619; in [13] it was -0.486. In addition, the z-score in [14] is 0.154; in [15], 0.381; in experiment [16], -0.465; in experiment [17] it was -0.286 (inactive); in experiment [18], -0.0943; in experiment [19], -0.283. In addition, the z-score in experiment [20] is -0.152 (inactive). The composite z-score in experiment [2] is 0.308.
In the case of `CO[C@@H]1COC(=O)[C@H](CCSC)NC(=O)CC=C[C@@H](C)COC(=O)CCC[C@H]1C`, the z-score in experiment [1] was 0.337 (inactive); in experiment [3], 19.7 (active); in [4], 3.14 (inactive); in experiment [5], 2.07 (inactive); in [6], 1.18 (inactive); in experiment [7], 0.016. Further, the z-score in [8] is -1.12 (inactive); in experiment [9] it was 0.369 (inactive); in experiment [10] it was -0.918; in experiment [11] it was 0.471; in experiment [12] it was -0.304; in experiment [13] it was -0.764. In addition, the z-score in experiment [14] is -0.38; in experiment [15], -0.687; in experiment [16], 1.95; in [17], -0.688 (inactive); in experiment [18] it was -0.194; in experiment [19], -0.0804. Moreover, the z-score in experiment [20] was 0.977 (inactive). For the same molecule, in experiment [2], the composite z-score amounted to 0.729.
